Source: PubChem BioAssay
Where “and” joins values, the source holds several entries; their conditions need not be identical. Equal values may be shown once. Calls of active or inactive are those of the source.

Columns and labels:
[1] = tested on: PRMT1 (protein arginine N-methyltransferase 1); experiment: PRMT1 binders on small-molecule microarrays, primary screen, biochemical, small-molecule microarray, 635 nm fluorescence (AID 1088); conditions: small-molecule microarray binding, higher = more signal;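 also: binding of Prmt1 protein to compounds spotted on small-molecule microarray slides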
[2] = yeast growth modulation, basal conditions, primary screen, YJM789 clinical isolate, OD600, 24 h (AID 1089);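 also: growth of clinical yeast isolate S. cerevisiae YJM 789 seeded 1000 cells per well; test concentration not given here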; conditions: S. cerevisiae YJM789 growth, higher = more signal, called active from +8 up or from −8 down
[3] = fission yeast growth modulation, primary screen, strain 972, OD600, 24 h, no modulator (AID 1090);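 also: basal condition with compound alone and no growth modifier present; test concentration not given here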; conditions: S. pombe 972 growth, higher = more signal, called active from +8 up or from −8 down
[4] = S. cerevisiae growth modulation with rapamycin, primary screen, strain BY4716, OD600, 96 h (AID 1091); conditions: higher = more signal, called active from +8 up or from −8 down; also: test concentration not given here
[5] = target: Torsin-1A-interacting protein 2 (Homo sapiens) (UniProt Q8NFQ8); experiment: LULL1 binders on small-molecule microarray, primary screen, cell lysate, human LULL1 lysate, 635/667 nm fluorescence (AID 1092); conditions: hLULL1 lysate binding, 635 nm fluorescence, higher = more signal;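 also: probe is lysate of COS7 cells overexpressing human LULL1; score merges per-feature 667 nm fluorescence with signal-to-noise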
Chain of Torsin-1A-interacting protein 2 (Homo sapiens) (Q8NFQ8 whole entry, looked up): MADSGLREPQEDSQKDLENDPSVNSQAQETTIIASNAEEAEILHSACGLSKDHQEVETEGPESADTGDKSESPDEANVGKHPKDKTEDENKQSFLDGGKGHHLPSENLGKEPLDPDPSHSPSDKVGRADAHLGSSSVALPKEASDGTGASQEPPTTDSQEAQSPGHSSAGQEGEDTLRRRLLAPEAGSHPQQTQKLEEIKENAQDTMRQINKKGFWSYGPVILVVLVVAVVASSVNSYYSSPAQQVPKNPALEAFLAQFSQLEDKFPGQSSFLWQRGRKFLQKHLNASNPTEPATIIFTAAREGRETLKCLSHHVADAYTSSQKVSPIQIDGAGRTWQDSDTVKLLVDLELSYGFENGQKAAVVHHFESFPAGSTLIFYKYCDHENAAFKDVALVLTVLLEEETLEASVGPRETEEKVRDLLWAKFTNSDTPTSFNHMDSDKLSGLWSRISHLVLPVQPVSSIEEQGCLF

[6] = E. coli growth modulation, two-sided OD650, primary screen, E. coli filamentation project, strain DRC41, 24 h (AID 1093); conditions: OD650, 24 h, higher = more signal, called active from +8 up or from −8 down;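 also: MC1000 strain lacking acrAB efflux and sulA so SOS filamentation is blocked; test concentration not given here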
[7] = small-molecule microarray binders of probe aLefty2, primary screen, biochemical, biotinylated probe, 635/667 nm fluorescence (AID 1094); conditions: higher = more signal;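 also: score merges spot fluorescence near 667 nm with spot signal-to-noise ratio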
[8] = tested on: Noggin (protein binding on small-molecule microarray); experiment: Noggin binders on small-molecule microarray, primary screen, biochemical, 635/667 nm fluorescence (AID 1095); conditions: 635 nm fluorescence, higher = more signal;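 also: score merges 667 nm feature fluorescence with signal to noise over triplicate slides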
[9] = target: Neurogenic locus notch homolog protein 3 (Homo sapiens) (UniProt Q9UM47); experiment: NOTCH3 binders on small-molecule microarray, primary screen, biochemical, 635/667 nm fluorescence (AID 1096); conditions: NOTCH3 binding, 635 nm fluorescence, higher = more signal
Chain of Neurogenic locus notch homolog protein 3 (Homo sapiens) (Q9UM47 whole entry, looked up): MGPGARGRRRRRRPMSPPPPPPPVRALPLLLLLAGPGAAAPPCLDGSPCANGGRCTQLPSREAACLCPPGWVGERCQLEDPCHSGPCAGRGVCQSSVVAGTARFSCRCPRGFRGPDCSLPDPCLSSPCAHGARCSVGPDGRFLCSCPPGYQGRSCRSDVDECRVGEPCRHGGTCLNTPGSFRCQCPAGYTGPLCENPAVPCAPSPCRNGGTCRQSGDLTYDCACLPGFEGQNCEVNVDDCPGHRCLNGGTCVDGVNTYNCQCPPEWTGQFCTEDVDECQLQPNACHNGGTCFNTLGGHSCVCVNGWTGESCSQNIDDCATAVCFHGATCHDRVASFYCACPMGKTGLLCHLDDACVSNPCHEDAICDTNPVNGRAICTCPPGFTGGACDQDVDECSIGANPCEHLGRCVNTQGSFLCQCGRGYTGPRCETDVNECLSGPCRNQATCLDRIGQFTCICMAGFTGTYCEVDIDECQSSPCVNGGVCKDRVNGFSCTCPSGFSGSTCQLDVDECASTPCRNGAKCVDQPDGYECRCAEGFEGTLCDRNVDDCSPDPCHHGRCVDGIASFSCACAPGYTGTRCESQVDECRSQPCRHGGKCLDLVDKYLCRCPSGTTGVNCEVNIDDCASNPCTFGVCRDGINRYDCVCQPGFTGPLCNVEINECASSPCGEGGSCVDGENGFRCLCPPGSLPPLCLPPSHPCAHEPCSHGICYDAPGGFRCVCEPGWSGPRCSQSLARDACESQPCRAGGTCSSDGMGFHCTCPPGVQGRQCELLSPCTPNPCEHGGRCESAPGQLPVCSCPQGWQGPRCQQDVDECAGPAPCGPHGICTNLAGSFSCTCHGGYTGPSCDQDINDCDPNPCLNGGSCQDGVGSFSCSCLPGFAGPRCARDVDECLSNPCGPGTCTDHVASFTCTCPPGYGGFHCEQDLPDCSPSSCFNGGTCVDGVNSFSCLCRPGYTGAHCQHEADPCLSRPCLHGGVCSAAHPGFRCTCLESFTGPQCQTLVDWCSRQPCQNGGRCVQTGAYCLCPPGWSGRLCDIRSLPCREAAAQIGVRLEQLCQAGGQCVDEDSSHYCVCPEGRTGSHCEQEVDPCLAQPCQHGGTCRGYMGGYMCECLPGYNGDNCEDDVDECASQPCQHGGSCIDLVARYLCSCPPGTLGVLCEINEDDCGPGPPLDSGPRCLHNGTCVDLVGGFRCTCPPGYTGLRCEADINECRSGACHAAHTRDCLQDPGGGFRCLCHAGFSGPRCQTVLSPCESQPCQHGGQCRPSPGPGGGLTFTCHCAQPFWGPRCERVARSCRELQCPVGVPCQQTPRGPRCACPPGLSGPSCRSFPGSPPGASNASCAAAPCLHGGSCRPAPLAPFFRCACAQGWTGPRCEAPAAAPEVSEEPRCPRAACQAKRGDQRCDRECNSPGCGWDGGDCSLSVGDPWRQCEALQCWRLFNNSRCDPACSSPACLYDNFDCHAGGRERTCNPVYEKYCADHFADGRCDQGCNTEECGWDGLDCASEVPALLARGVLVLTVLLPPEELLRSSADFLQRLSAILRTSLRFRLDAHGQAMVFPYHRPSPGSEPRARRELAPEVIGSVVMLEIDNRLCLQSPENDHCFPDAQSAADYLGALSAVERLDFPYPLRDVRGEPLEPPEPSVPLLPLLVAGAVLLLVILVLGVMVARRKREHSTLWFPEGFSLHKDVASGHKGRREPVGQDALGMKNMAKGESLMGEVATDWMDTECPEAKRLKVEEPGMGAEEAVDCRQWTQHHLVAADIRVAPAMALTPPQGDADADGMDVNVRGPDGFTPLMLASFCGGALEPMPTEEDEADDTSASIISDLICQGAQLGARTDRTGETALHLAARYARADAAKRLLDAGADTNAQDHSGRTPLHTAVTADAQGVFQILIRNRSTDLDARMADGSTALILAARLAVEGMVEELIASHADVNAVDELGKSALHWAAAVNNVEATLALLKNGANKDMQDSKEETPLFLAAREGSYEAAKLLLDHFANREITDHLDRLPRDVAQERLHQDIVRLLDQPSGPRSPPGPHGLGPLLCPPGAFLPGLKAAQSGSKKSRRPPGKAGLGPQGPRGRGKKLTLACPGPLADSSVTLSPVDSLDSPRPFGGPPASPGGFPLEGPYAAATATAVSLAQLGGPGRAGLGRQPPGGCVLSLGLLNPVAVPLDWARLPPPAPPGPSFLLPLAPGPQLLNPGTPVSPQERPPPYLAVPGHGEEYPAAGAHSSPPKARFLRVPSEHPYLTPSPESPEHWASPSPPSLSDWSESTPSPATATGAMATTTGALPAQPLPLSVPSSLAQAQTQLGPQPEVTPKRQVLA

[10] = small-molecule microarray binders of probe aEGFR, primary screen, biochemical, biotinylated probe, 635/667 nm fluorescence (AID 1097); conditions: higher = more signal;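 also: probe is a biotinylated anti-EGFR antibody binding compounds printed on slides; score combines fluorescence near 667 nm and signal to noise of each spot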
[11] = tested on: Plasmodium falciparum Sir2 (PF13_0152, Sir2A); experiment: pfSir2 binders on small-molecule microarrays, primary screen, biochemical, small-molecule microarray, 635 nm fluorescence (AID 1098); conditions: small-molecule microarray binding, fluorescence 635 nm; higher = more signal;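 also: score merges spot fluorescence intensity with its signal-to-noise ratio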
[12] = small-molecule microarray binders of probe aDKK1, primary screen, biochemical, biotinylated probe, 635/667 nm fluorescence (AID 1099); conditions: higher = more signal;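 also: score merges 667nm spot fluorescence with signal to noise across triplicate slides; reference of the scale not given here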
[13] = small-molecule microarray binders of probe aCHRDL2, primary screen, biochemical, biotinylated probe, 635/667 nm fluorescence (AID 1100); conditions: higher = more signal
[14] = splicing luciferase reporter signal modulators, primary screen, spliceosome inhibition project, cell-based, HEK293, splice +/- reporter (AID 1101); conditions: luminescence, 24 h, higher = more signal, called active from +8 up or from −8 down;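 also: HEK293 cells carrying a splicing-competent luciferase reporter gene; test concentration not given here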
[15] = target: Fibroblast growth factor 10 (Homo sapiens) (UniProt O15520); experiment: FGF10 binders on small-molecule microarrays, primary screen, biochemical, small-molecule microarray, 635 nm fluorescence (AID 1102); conditions: FGF10 binding, fluorescence 635 nm, higher = more signal
Chain of Fibroblast growth factor 10 (Homo sapiens) (O15520 whole entry, looked up): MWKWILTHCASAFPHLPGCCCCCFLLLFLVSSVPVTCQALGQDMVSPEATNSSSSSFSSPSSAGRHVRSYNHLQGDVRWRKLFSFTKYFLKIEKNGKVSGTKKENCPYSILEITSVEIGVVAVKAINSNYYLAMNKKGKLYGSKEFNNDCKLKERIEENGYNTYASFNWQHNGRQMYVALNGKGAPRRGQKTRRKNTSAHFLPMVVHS

[16] = tested on: glycogen synthase kinase-3 (GSK3A per assay name; protocol says GSK3B); experiment: GSK3 binders on small-molecule microarrays, primary screen, biochemical, small-molecule microarray, 635 nm fluorescence, GSK3A (AID 1103); conditions: small-molecule microarray binding, fluorescence 635 nm; higher = more signal; also: the record names both GSK3A and GSK3B
[17] = target: Epidermal growth factor receptor (Homo sapiens) (UniProt P00533); experiment: EGFR binders on small-molecule microarrays, primary screen, biochemical, small-molecule microarray, 635 nm fluorescence (AID 1104); conditions: EGFR binding, higher = more signal;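 also: score merges 667 nm emission intensity with spot signal to noise over triplicate slides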
Chain of Epidermal growth factor receptor (Homo sapiens) (P00533 whole entry, looked up): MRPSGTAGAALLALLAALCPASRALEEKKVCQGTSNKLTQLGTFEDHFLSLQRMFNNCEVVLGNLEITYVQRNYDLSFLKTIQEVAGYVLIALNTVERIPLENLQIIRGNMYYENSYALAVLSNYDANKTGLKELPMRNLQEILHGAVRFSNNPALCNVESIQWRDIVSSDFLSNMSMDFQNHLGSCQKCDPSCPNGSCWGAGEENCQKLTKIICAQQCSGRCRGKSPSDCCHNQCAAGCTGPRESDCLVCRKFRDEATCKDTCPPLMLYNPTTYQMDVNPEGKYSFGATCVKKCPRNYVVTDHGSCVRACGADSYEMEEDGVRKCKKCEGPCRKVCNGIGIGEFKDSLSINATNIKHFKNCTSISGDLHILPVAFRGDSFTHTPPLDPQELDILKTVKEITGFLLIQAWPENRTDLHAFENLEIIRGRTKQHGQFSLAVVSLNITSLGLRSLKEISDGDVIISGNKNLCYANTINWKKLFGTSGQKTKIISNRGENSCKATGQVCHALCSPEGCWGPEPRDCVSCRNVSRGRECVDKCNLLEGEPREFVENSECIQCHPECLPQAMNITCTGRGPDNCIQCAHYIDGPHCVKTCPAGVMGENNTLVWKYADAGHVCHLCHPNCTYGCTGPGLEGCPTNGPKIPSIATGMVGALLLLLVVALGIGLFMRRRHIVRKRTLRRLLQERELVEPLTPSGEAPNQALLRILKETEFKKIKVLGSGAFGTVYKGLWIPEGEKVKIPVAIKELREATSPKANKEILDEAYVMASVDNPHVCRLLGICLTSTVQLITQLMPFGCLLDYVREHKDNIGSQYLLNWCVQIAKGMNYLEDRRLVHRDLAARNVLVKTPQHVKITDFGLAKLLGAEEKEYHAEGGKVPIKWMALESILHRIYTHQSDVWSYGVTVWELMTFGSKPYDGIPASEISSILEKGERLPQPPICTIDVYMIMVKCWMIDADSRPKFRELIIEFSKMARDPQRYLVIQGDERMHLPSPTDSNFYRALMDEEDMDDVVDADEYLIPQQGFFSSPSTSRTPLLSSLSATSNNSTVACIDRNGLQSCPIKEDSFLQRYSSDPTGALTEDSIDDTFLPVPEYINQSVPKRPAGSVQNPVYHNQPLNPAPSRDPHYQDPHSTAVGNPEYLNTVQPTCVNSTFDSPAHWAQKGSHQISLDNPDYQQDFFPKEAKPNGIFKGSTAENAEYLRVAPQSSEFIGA

[18] = target: Follistatin-related protein 3 (Homo sapiens) (UniProt O95633); experiment: FSTL3 binders on small-molecule microarrays, primary screen, biochemical, small-molecule microarray, 635 nm fluorescence (AID 1105); conditions: FSTL3 binding, higher = more signal;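 also: score merges emission near 667 nm and signal to noise per printed spot across three slides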
Chain of Follistatin-related protein 3 (Homo sapiens) (O95633 whole entry, looked up): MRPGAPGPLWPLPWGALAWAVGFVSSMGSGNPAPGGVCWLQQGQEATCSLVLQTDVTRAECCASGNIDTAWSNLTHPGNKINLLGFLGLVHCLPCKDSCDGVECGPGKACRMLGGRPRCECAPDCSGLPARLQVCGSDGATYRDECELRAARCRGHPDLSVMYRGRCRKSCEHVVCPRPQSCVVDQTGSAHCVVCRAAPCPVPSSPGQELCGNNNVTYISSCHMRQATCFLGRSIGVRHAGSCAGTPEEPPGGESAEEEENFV

[19] = target: Dickkopf-related protein 1 (Homo sapiens) (UniProt O94907); experiment: DKK1 binders on small-molecule microarrays, primary screen, biochemical, small-molecule microarray, 635 nm fluorescence scan (AID 1106); conditions: DKK1 binding, higher = more signal;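 also: score merges emission near 667 nm with signal to noise over three replicate slides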
Chain of Dickkopf-related protein 1 (Homo sapiens) (O94907 whole entry, looked up): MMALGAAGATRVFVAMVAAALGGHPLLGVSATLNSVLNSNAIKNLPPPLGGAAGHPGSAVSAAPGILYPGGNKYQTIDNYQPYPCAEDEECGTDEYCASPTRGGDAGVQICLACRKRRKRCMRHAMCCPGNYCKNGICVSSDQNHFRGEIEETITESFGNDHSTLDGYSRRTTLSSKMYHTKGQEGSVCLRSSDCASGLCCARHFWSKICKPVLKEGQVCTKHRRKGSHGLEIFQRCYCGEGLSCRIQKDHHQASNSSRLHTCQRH

[20] = tested on: Inhibin beta A chain (activin A); experiment: INHBA (activin A) binders on microarrays, primary screen, biochemical, small-molecule microarray, 635 nm fluorescence scan (AID 1107); conditions: small-molecule microarray binding, higher = more signal;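 also: mouse activin A protein probed at 4.33 µg/mL on printed slides; score merges bound-protein fluorescence near 667 nm with spot signal-to-noise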

C=CCN(C(=O)C(c1cccs1)N(C(=O)/C=C\C(=O)O)C(C)(C)CO)C(C)(C)C (stereo not given)
composite z-score [1]: -0.381 and 0.182
z-score [2]: -1.81 (inactive) and -2 (inactive)
z-score [3]: -1.45 (inactive) and -1.15 (inactive)
z-score [4]: -0.429 (inactive) and -0.373 (inactive)
composite z-score [5]: 2.89 and 0.484
z-score [6]: 2.02 (inactive) and 1.22 (inactive)
composite z-score [7]: -0.141 and -0.147
composite z-score [8]: -1.52 and -1.23
composite z-score [9]: -0.97 and -0.967
composite z-score [10]: -0.128 and -0.292
composite z-score [11]: -0.387 and -0.159
composite z-score [12]: -0.136 and -0.239
composite z-score [13]: 0.784 and 0.498
z-score [14]: -1.67 (inactive) and -1.52 (inactive)
composite z-score [15]: -1.22 and -1.16
composite z-score [16]: -0.489 and -0.532
composite z-score [17]: -0.928 and -0.661
composite z-score [18]: -1.54 and -1.07
composite z-score [19]: -1.53 and -1.58
composite z-score [20]: -0.792 and -0.643

Cc1ccc(S(=O)(=O)N[C@H]2COC(=O)[C@@H](C)COC(=O)[C@H](C)NC(=O)CC=C[C@H]2C)cc1
composite z-score [1]: 0.277
z-score [2]: -0.0016 (inactive)
z-score [3]: -0.838 (inactive)
z-score [4]: -0.351 (inactive)
composite z-score [5]: -0.487
z-score [6]: 0.147 (inactive)
composite z-score [7]: -0.121
composite z-score [8]: 1.17
composite z-score [9]: 0.646
composite z-score [10]: -0.0862
composite z-score [11]: 0.163
composite z-score [12]: -0.45
composite z-score [13]: -0.972
z-score [14]: 0.00442 (inactive)
composite z-score [15]: 0.752
composite z-score [16]: 0.393
composite z-score [17]: 0.554
composite z-score [18]: 0.804
composite z-score [19]: 0.881
composite z-score [20]: -0.108

C[N+](C)(C)CCCCNC(=O)[C@H]1C[C@H]2C(=O)N[C@@H](CCCC[N+](C)(C)C)C(=O)N2[C@H]1c1cccc(OCCO)c1
composite z-score [1]: 1.04 and 1.57
z-score [2]: -0.604 (inactive) and -0.504 (inactive)
z-score [3]: -0.0107 (inactive) and -0.805 (inactive)
z-score [4]: -1.88 (inactive) and -1.81 (inactive)
composite z-score [5]: 2.58 and 1.78
z-score [6]: -0.351 (inactive) and -0.201 (inactive)
composite z-score [7]: -0.121 and -0.0153
composite z-score [8]: 1.89 and 1.75
composite z-score [9]: 0.914 and 1.1
composite z-score [10]: 0.0614 and 0.22
composite z-score [11]: 1.82 and 1.11
composite z-score [12]: -0.171 and 0.256
composite z-score [13]: -0.537 and -0.421
z-score [14]: 0.00747 (inactive) and -0.387 (inactive)
composite z-score [15]: 1.51 and 1.39
composite z-score [16]: 0.0299 and 1.1
composite z-score [17]: 0.622 and 1.27
composite z-score [18]: 1.45 and 1.51
composite z-score [19]: 1.44 and 1.81
composite z-score [20]: 0.282 and 0.696

COc1ccc(O[C@H]2C=C[C@@H](c3ccccc3)O[C@@H]2COC(=O)CCC(C)=NO[C@H](C)c2cn([C@H](CO)Cc3ccccc3)nn2)cc1
composite z-score [1]: 0.88 and 0.299
z-score [2]: 0.479 (inactive) and 0.555 (inactive)
z-score [3]: 0.52 (inactive) and 0.0557 (inactive)
z-score [4]: 0.616 (inactive) and 1.32 (inactive)
composite z-score [5]: 0.026 and 0.303
z-score [6]: 0.204 (inactive) and 0.524 (inactive)
composite z-score [7]: -0.353 and -0.312
composite z-score [8]: 0.393 and 0.795
composite z-score [9]: 0.155 and 0.167
composite z-score [10]: 0.257 and -0.336
composite z-score [11]: 0.366 and 0.205
composite z-score [12]: 0.416 and -0.0879
composite z-score [13]: -0.305 and -0.291
z-score [14]: -0.643 (inactive) and -1.07 (inactive)
composite z-score [15]: -0.0593 and 0.263
composite z-score [16]: -0.018 and 0.173
composite z-score [17]: 0.188 and 0.353
composite z-score [18]: 0.73 and 0.397
composite z-score [19]: 1.12 and 1.39
composite z-score [20]: 0.164 and 0.485

C=CCN(CCCC)C(=O)C(c1cccs1)N(CCOCCO)C(=O)/C=C\C(=O)O (stereo not given)
composite z-score [1]: -1.08 and 0.596
z-score [2]: -1.98 (inactive) and -1.34 (inactive)
z-score [3]: -0.745 (inactive) and -0.342 (inactive)
z-score [4]: -0.604 (inactive) and -0.397 (inactive)
composite z-score [5]: 0.657 and 2.51
z-score [6]: 1.02 (inactive) and 1.45 (inactive)
composite z-score [7]: -0.145 and -0.139
composite z-score [8]: -1.73 and -0.798
composite z-score [9]: -0.852 and -0.503
composite z-score [10]: -0.236 and -0.148
composite z-score [11]: 1.66 and -1.5
composite z-score [12]: 0.103 and -0.18
composite z-score [13]: 0.792 and 0.161
z-score [14]: -1.21 (inactive) and -1.32 (inactive)
composite z-score [15]: -1.19 and -0.522
composite z-score [16]: -1.39 and -0.479
composite z-score [17]: -2.24 and -0.346
composite z-score [18]: -1.97 and -0.993
composite z-score [19]: -1.56 and -1.03
composite z-score [20]: -0.593 and 0.566

C=CCN(CCCCC)C(=O)C1N(C(C)(C)CO)C(=O)C2C(C(=O)O)C3C=CC21O3 (stereo not given)
composite z-score [1]: -1.11 and -1.37
z-score [2]: -0.447 (inactive) and -1.11 (inactive)
z-score [3]: -0.342 (inactive) and -0.0005 (inactive)
z-score [4]: -0.402 (inactive) and -0.177 (inactive)
composite z-score [5]: -1.82 and -1.59
z-score [6]: -0.373 (inactive) and -0.262 (inactive)
composite z-score [7]: -0.202 and -0.159
composite z-score [8]: -2.03 and -1.91
composite z-score [9]: -1.09 and -0.779
composite z-score [10]: -0.258 and -0.301
composite z-score [11]: -0.0662 and -1.13
composite z-score [12]: -0.706 and -0.0156
composite z-score [13]: 0.767 and 0.884
z-score [14]: 0.507 (inactive) and 0.484 (inactive)
composite z-score [15]: -1.96 and -0.741
composite z-score [16]: -1.35 and -0.534
composite z-score [17]: -1.79 and -1.92
composite z-score [18]: -1.65 and -2.06
composite z-score [19]: -1.61 and -2.14
composite z-score [20]: -3.53 and -1.16

C#CCCCON=C1C[C@@H](O)[C@@H](O)[C@@H]2[C@@H]3C(=O)N(C4CCCCC4)C(=O)[C@@H]3CC[C@H]12
composite z-score [1]: 0.589
z-score [2]: -0.177 (inactive)
z-score [3]: -0.539 (inactive)
z-score [4]: -0.193 (inactive)
composite z-score [5]: 1
z-score [6]: 0.318 (inactive)
composite z-score [7]: 0.0103
composite z-score [8]: 0.417
composite z-score [9]: 0.71
composite z-score [10]: -0.0842
composite z-score [11]: 0.72
composite z-score [12]: 0.149
composite z-score [13]: -0.0642
z-score [14]: -0.285 (inactive)
composite z-score [15]: 0.402
composite z-score [16]: 0.355
composite z-score [17]: 0.217
composite z-score [18]: 0.348
composite z-score [19]: 0.0938
composite z-score [20]: 0.24
